Compound activity as filed in PubChem.
An excerpt weighted towards active compounds, which were near 1.3% of everything screened.
CRFBP-R2 agonist: agonists of human CRF-binding protein/CRF-R2 receptor complex. activation, % at 13.2 µM. HEK293 CRF-R2/CRF-BP, calcium dye fluorescence (FLIPR); percent of saturating CRF peptide response. AID 588473. 350,000 tested, 0.46% active;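 active = activation of at least 50%, plus an integration ratio under a set limit after plate pattern correction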;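 also: plate controls were neutral control wells without compound for no effect and CRF at EC100 for full effect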
LANA DNA inh: inhibitors of KSHV LANA C-terminal domain DNA binding. inhibition, % at 9 µM. 340,000 tested, 0.078% active. AID 504423. MBP-C-LANA/FAM-LBS DNA binding, fluorescence polarization;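 active = highest replicate inhibition at or above 60% at 9 µM, even if other replicates fall short; inactive = all replicates below 60% inhibition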;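 also: 0% = neutral control wells and 100% = 4 µM acridine orange control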
Cardiac RTF inh: cardiac RTF calcium desensitization; AID 493244; P19429+P45379; IANBD-labeled cardiac RTF, Ca2+ fluorescence; inhibition, % at 7.15 µM; 340,000 tested, 0.12% active;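 active = inhibition above the mean inhibition of all tested compounds plus 3 SD, cut at about 17% in these data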;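 also: assay run at fixed EC70 calcium of 1.6 mM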
RTF Ca sens act: increases calcium sensitivity of human cardiac regulated thin filaments; P19429+P45379; IANBD-labeled TnC RTF fluorescence at EC20 calcium; 0% EC20 calcium, 100% full calcium; activation, % at 7.2 µM; 340,000 tested, 0.24% active; AID 493008;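 active = activation above the mean over all tested compounds plus 3 SD, cut at about 30% in these data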;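 also: rise in fluorescence read as greater calcium sensitivity of cardiac thin filaments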
Keap1-Nrf2 PPI: Keap1-Nrf2 (human) interaction inhibition; Q14145; Keap1 Kelch-Nrf2 peptide fluorescence polarization, 1536-well; inhibition, % at 9.4 µM; 340,000 tested, 0.15% active; in the data active = inhibition above about 12%;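 also: human Keap1 Kelch domain with fluorescein labeled Nrf2 9mer peptide probe; 0% = neutral control wells and 100% = peptide positive control; higher means more block of Keap1 binding to Nrf2 peptide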
Target sequence (Q14145 whole entry, looked up, the tested form may be a part): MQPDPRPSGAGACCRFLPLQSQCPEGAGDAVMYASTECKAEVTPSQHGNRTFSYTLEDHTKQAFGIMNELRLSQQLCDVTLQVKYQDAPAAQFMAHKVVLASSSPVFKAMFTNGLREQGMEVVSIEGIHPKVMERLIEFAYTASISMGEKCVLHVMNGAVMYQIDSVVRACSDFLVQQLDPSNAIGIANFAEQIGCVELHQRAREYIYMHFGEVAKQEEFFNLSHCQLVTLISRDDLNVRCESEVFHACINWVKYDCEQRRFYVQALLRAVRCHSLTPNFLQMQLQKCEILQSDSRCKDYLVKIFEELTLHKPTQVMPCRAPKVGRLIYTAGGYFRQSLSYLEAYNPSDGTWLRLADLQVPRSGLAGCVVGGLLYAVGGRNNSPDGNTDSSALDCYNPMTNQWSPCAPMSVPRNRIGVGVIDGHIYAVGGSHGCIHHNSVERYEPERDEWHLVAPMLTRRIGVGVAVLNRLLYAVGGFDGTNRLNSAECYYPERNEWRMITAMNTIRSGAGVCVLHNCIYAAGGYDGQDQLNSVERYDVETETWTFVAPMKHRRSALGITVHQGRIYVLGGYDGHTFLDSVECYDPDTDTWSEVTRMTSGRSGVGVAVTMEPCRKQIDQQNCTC
CRFBP-R2 block: antagonists of CRF-binding protein/CRF-R2 receptor complex; HEK293 CRF-R2/CRF-BP, CRF-induced calcium fluorescence; inhibition, % at 11.8 µM; 350,000 tested, 0.59% active;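 active = inhibition of the ligand-induced calcium signal above about 50% at the single tested concentration, limit read from the data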
An asterisk follows results filed as active; . = not tested or not shown.

SMILES | CRFBP-R2 agonist | LANA DNA inh | Cardiac RTF inh | RTF Ca sens act | Keap1-Nrf2 PPI | CRFBP-R2 block
O=C(O)c1ccccc1NC(=O)C(c1ccccc1)c1ccccc1 | 1.3 | 0.2 | 0.9 | -2.1 | -0.8 | 9.4
O=C(CCc1ccccc1)NNC(=S)NC(=O)c1ccccc1 | 79.5* | -0.1 | 0.9 | 6.3 | 2.3 | 20.4
N#Cc1ccccc1Sc1ccccc1N | -7.0 | -0.9 | -2.0 | -1.8 | -2.4 | 56.5*
Cc1ccc(N=Nc2c(O)[nH]c3ccc(F)cc23)cc1 | 17.4 | 41.4 | -87.7 | 74.6* | -6.6 | -20.6
O=[N+]([O-])c1ccccc1N/N=C/c1c[nH]c2ccccc12 | -0.2 | 0.5 | 11.3 | -12.6 | -1.8 | 11.6
COc1ccc(CC(=O)Nc2c3c(nn2C(C)(C)C)CS(=O)C3)cc1 (centres undefined) | 0.4 | 1.5 | -1.5 | 5.3 | 2.3 | -2.9
CCCc1cc(=O)[nH]c(SC/C=C/c2ccccc2)n1 | 1.1 | . | . | . | . | 13.9
CC1=NN(c2ccccc2)C(=O)/C1=C\C=C1\N(C)c2ccccc2C1(C)C | 45.7 | -3.8 | 1.0 | 7.9 | -12.2 | -99.0
Cc1[nH]c2ccc(F)cc2c1CCN(Cc1ccncc1)C(=S)Nc1cccc(F)c1 | 0.0 | 1.1 | 1.0 | 10.8 | -7.2 | -6.3
Nc1ccc(N=Nc2ccccc2)cc1[N+](=O)[O-] | 3.1 | -0.3 | 1.1 | -1.1 | 2.0 | 62.7*
CC(Sc1nnnn1-c1ccccc1)C(=O)Nc1ccccc1-c1ccccc1 (centres undefined) | -0.2 | -1.0 | 2.7 | 3.0 | 2.0 | 54.5*
CCOc1ccc(S(=O)(=O)N2CN(c3cccc(C(C)=O)c3)c3nc4ccccc4nc32)cc1 | 0.0 | 13.6 | 3.0 | -0.9 | 3.8 | 51.7*
O=C1NC(=O)/C(=C\c2ccc(Sc3ccc(Cl)cc3)o2)N1 | -0.9 | 2.5 | -4.3 | -0.1 | -5.9 | -0.9
O=C(Nc1ccccc1)c1ccccc1OCc1cccc([N+](=O)[O-])c1 | 0.4 | 2.7 | -8.7 | -2.7 | 1.8 | 53.3*
O=C(C1CCN(S(=O)(=O)c2cccc3cccnc23)CC1)N1CCN(c2ccccc2)CC1 | -0.4 | 0.5 | 2.6 | 1.1 | 2.7 | 17.9
O=S(=O)(NCCN1CCOCC1)c1cc(Cl)c(Cl)cc1Cl | -0.1 | . | -5.7 | -7.7 | 4.9 | 2.3
COCCNC(=O)/C(C#N)=C/c1ccc(N2CCOCC2)o1 | 42.2 | -37.9 | -54.4 | 61.2* | -132.0 | -36.2
O=C(COC(=O)CC(c1ccccc1)c1ccccc1)NCc1ccc(Cl)cc1 | 160.1* | -0.5 | 6.7 | -4.0 | -2.1 | -171.2
COCCn1c2nc(=O)n(-c3ccccc3)c(=O)c-2nc2ccccc21 | 194.2* | . | . | . | . | -168.2
c1cnc2ccc3ncccc3c2c1 | 5.5 | -0.6 | -7.5 | 6.2 | -2.6 | 10.8
Cn1ncc(Br)c1C(=O)OCC(=O)Nc1nc(-c2ccccc2)cs1 | 0.9 | 0.1 | 9.9 | 4.7 | -0.2 | 7.9
COc1cccc(OCC(O)CN2CCc3ccccc3C2)c1 (centres undefined) | 2.7 | 0.0 | -6.3 | -1.9 | -4.0 | -9.6
Cc1c(OCC(=O)NCCCN2CCOCC2)ccc2c3c(c(=O)oc12)CCC3 | 5.0 | 2.1 | 2.0 | -0.4 | 0.4 | 1.6
C[C@H](NC(=O)c1nc[nH]c1C(=O)N1CCN(C(=O)OC(C)(C)C)CC1)C(=O)OCc1ccccc1 | -3.4 | 3.4 | 0.9 | 1.9 | -2.9 | 2.1
Cc1cc(C(F)(F)F)n(-c2nc(C(=O)N/N=C/c3ccc(F)cc3)cs2)n1 | -1.6 | -0.7 | -2.8 | 1.0 | 1.9 | 71.1*
Cc1noc(C)c1-c1nc(CSc2ccccc2)no1 | 0.1 | 90.5* | -2.6 | 0.5 | -2.3 | 5.3
CC(C)(CO)NCC#Cc1ccccc1 | 0.8 | -0.4 | -3.5 | 34.1* | 0.9 | -2.1
COc1ccc(OCCCC(=O)Nc2cccnc2)cc1 | -4.5 | -0.6 | -0.8 | 0.1 | -3.0 | 53.0*
CC1=CN2C(=N)/C(=C/c3ccc([N+](=O)[O-])o3)C(=O)N=C2S1 | 56.3* | -2.7 | -27.8 | 25.6 | -23.2 | -112.3
O=C(O)c1ccc(-c2ccc(/C=N/Nc3ccc([N+](=O)[O-])cc3)o2)cc1 | 155.0* | -2.9 | -56.8 | 15.1 | -14.2 | -121.4
